Screen size: about 2,300 compounds; about 1,400 (61%) were called active. About 29% were inconclusive and are not listed. The call rests on the fitted dose curve; in most records, active means well fitted inhibition curve with a large enough effect; inconclusive means small, poorly fitted or top-dose-only effect, or effect the other way; inactive means no such curve, though single readings can be large or run the other way. So high a share suggests a set chosen from earlier hits. Some of the results follow.
Assay: Confirmation screen for delayed death inhibitors of the malarial parasite plastid, 96 hour incubation; further: nearly all actives have a fitted effect of over 60% in size
Details: P. falciparum luciferase growth in erythrocytes; series mostly up to 28.7 µM
In short: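 Erythrocytes infected with luciferase-expressing P. falciparum (2% hematocrit, 0.1% parasitemia final) in RPMI 1640 with 0.5% Albumax, exposed to compounds 96 h at 37 C, 5% CO2. Growth inhibition read as decreased luciferase luminescence.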
Potency means the concentration at half of the fitted maximal effect.

SMILES	Potency
COc1ccccc1/C=C/C(=O)c1ccccc1	14.1 µM (active)
CC(C)N=C(NS(=O)(=O)c1ccccc1)C(Cl)(Cl)Cl	4.47 µM (active)
Cn1c(=O)[nH]c(=O)c2c1nc(SCCN1CCCCC1)n2CCCc1ccccc1	5.01 µM (active)
Cn1c(=O)oc2cc(S(=O)(=O)NCCC(=O)NCc3ccc(F)cc3)ccc21	12.6 µM (active)
Cc1ccc(C)c(C(=O)CN2C3=NCCCN3c3ccccc32)c1	5.62 µM (active)
COCCn1c(SCc2csc(-c3ccccc3)n2)nc2ccccc21	12.6 µM (active)
C=CCNC(=O)c1onc(CSc2ccc(Cl)cc2)c1C(=O)O	inactive
CC(C)(C)Sc1ccc([N+](=O)[O-])cc1C(=O)Nc1ccncc1	2.51 µM (active)
O=C(NCc1ccccn1)c1cc(-c2ccc(-c3ccccc3)cc2)nc2ccccc12	15.8 µM (active)
CC(=O)N1c2ccc(S(=O)(=O)NCCC(=O)NC3CCCC(C)C3C)cc2CC1C (stereo unspecified)	14.1 µM (active)
CCOC(=O)C(C)Sc1cc(CS(=O)(=O)c2ccccc2)nc(-c2ccccc2)n1 (stereo unspecified)	12.6 µM (active)
COCCn1c(SC(C)C(=O)Nc2ncc(Cl)cc2Cl)nc2ccccc21 (stereo unspecified)	15.8 µM (active)
CCOc1ccc(CCn2c(-c3ccco3)nc3ccccc3c2=O)cc1OCC	10 µM (active)
C#CCOCCOCCOCCNc1nc(N2CCN(C(=O)Cn3cc(CC(C)O)nn3)CC2)nc(N2CCN(C(=O)[C@H]([C@@H](C)CC)n3cc(CCCN=C(N)N)nn3)CC2)n1 (stereo partly specified)	1 µM (active)
O=C(COc1ccc(Br)cc1)Nc1cc(S(=O)(=O)N2CCCCC2)ccc1N1CCCCC1	3.98 µM (active)
CCCCN(C)C(=O)C1CCC(CNS(=O)(=O)c2ccc3c(c2)CC(C)N3C(=O)C2CC2)CC1 (stereo unspecified)	5.62 µM (active)
CCOc1cc(/C=C/C(=O)Nc2ccc(C(=O)NCCN(CC)CC)cc2)ccc1OCC(C)C	2 µM (active)
CCCCCNc1nc2sc3c(c2c(=O)n1-c1cccc(Cl)c1)CCN(C)C3	2.24 µM (active)
COCCn1c(SCC(=O)Nc2ccccc2F)nc2c(c1=O)SCC2	inactive
CCNc1nc(NCC)n2c(SCC(=O)Nc3ccccc3F)nnc2n1	11.2 µM (active)
Cc1c(C)n2c(SCC(=O)Nc3ccc4c(c3)OCCO4)nnc2[nH]c1=O	1.58 µM (active)
CSc1nnc(C)c(=O)[nH]1	inactive
CCOc1ccc(CCNC(=O)CCCn2nc(C)c3c(C)n(-c4ccccc4)nc3c2=O)cc1	11.2 µM (active)
O=C(NCC1CCCO1)c1ccc(Cn2c(=S)[nH]c3ccccc3c2=O)cc1 (stereo unspecified)	14.1 µM (active)
O=C(COC(=O)C1C2CC3OC(=O)C1C3C2)Nc1ccccc1 (stereo unspecified)	inactive
C/C(=C\C(=O)OCCCCCCCCC(=O)O)C[C@@H]1OC[C@H](C[C@@H]2O[C@H]2[C@@H](C)[C@H](C)O)[C@@H](O)[C@H]1O	0.501 µM (active)

SMILES	Potency
O=C(COc1ccccc1)NNc1c2ccccc2nc2ccccc12	5.01 µM (active)
Nc1cc[n+](CC(=O)c2ccc3c(c2)OCCO3)cc1	4.47 µM (active)
N#Cc1ncc(-c2ccc3c(c2)OCCOCCOCCOCCOCCO3)nc1C#N	12.6 µM (active)
CCCCC1(c2ccc(F)cc2)NC(=O)N(CC(=O)N2CCN(C(=O)c3ccco3)CC2)C1=O (stereo unspecified)	12.6 µM (active)
CSc1ccc(C2c3[nH]c4ccccc4c3CCN2C(=O)c2ccnn2C)cc1 (stereo unspecified)	3.98 µM (active)
CC(C)CC1NC(=S)N(Cc2ccccc2)C1=O (stereo unspecified)	3.98 µM (active)
COc1ccc2c(c1OC)C(=O)OC2Nc1nc(-c2ccccc2)cs1 (stereo unspecified)	inactive
Cc1c(OC(C)C(=O)N2C[C@H]3C[C@@H](C2)c2cccc(=O)n2C3)ccc2c3c(c(=O)oc12)CCC3 (stereo partly specified)	11.2 µM (active)
CCN1CCCC1CNC(=O)c1ccc2c(c1)N(Cc1ccccc1F)C(=O)c1ccccc1S2(=O)=O (stereo unspecified)	2 µM (active)
CC(=O)NCCC(=O)Nc1cc(S(=O)(=O)N2CCOCC2)ccc1Oc1ccccc1	10 µM (active)
CCN(CC)S(=O)(=O)c1ccc(N2CCOCC2)c(NC(=O)C2CSC3(C)CCC(=O)N23)c1 (stereo unspecified)	5.62 µM (active)
CN(Cc1c(C(=O)N/N=C/c2cccc(O)c2)nnn1-c1nonc1N)c1ccccc1	inactive
CC1CCN(CCc2nc3cc(NS(=O)(=O)c4ccc(F)cc4)ccc3n2C)CC1	12.6 µM (active)
C/C(=C\C(=O)c1ccncc1)Nc1ccccc1O	15.8 µM (active)
CC(C)c1ccc2[nH]c(O)c(N=NC(=O)c3ccc(CSc4nncn4C)cc3)c2c1	2.24 µM (active)
N#CC(C#N)=C1C=CC=CN1/C(=C\c1ccco1)C(=O)c1ccc(-c2ccccc2)cc1	12.6 µM (active)
Cc1csc(NC(=O)Cc2coc3cc(C)c(C(C)C)cc23)n1	12.6 µM (active)
CCC(=O)NC(=S)Nc1ccc(NC(=O)c2ccc(C)c([N+](=O)[O-])c2)cc1	10 µM (active)
Cc1ccc(C)c(N2CCN(S(=O)(=O)c3ccc4c(c3)NC(=O)CS4)CC2)c1	8.91 µM (active)
C=C1C(=O)[C@@]23[C@H](O)C[C@@H]4C(C)(C)CC[C@H](O)[C@]4(C)[C@@H]2C[C@H](O)[C@@H]1[C@H]3O	14.1 µM (active)
O=C1c2cc(F)ccc2-n2c1nc1ccccc1c2=O	0.158 µM (active)
O=C(C#Cc1ccccc1)Nc1ccccc1F	12.6 µM (active)
COc1cc(C(=O)NCc2ccncc2)cc(Br)c1OCc1ccccc1	8.91 µM (active)
C[C@H]1[C@@H](OC(=O)CCC(=O)O)OC2OC3(C)CC[C@H]4[C@H](C)CC[C@@H]1[C@@]24OO3 (stereo partly specified)	0.0355 µM (active)
CCCCOc1ccc(NC2=NC3(CCCC3)N=C(N)N2)cc1	0.708 µM (active)
